{
  "source": "the supplement of paper PMC12024424",
  "note": "Counter-ions that a name gives are not always drawn.",
  "data": [
    {"system": "Staphylococcus aureus Sa2 (MRSA, cystic fibrosis isolate)", "assay": "growth reduction vs untreated control (viable cell count); higher = stronger antibacterial activity; extreme values may be limits of the assay", "conditions": "0.1 mM; 24 h", "protocol": "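Single-dose screen of the MedChem Express Drug Repurposing Library (0.1 mM, 1% DMSO) against planktonic MRSA S. aureus Sa2 (CF isolate) in TSB in 96-well plates, 37 °C aerobic, 24 h. Assays were run in triplicate and repeated twice.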", "units": {"growth reduction": "%"}, "values": [
      {"smiles": "O=C(O)C[C@H]1CCc2c1[nH]c1ccc(OCc3ccc(C4CCCC4)c(C(F)(F)F)c3)cc21", "note": "[Etrasimod]", "growth reduction": 100},
      {"smiles": "N#CC(c1ccc(Cl)cc1)c1c(Cl)cc(-n2ncc(=O)[nH]c2=O)cc1Cl", "note": "(stereo not drawn) [Diclazuril]", "growth reduction": 100},
      {"smiles": "CC(C)COc1ccc(CNC(=O)N(Cc2ccc(F)cc2)C2CCN(C)CC2)cc1", "note": "[Pimavanserin]", "growth reduction": 100},
      {"smiles": "O=C(O)c1ccc(-n2nc(-c3ccccc3O)nc2-c2ccccc2O)cc1", "note": "[Deferasirox]", "growth reduction": 99},
      {"smiles": "O=c1ccc2ccc(O)c(O)c2o1", "note": "[Daphnetin]", "growth reduction": 98},
      {"smiles": "CC[C@@]1(O)C[C@H](O[C@H]2C[C@H](N(C)C)[C@H](O[C@H]3C[C@H](O)[C@H](O[C@H]4CCC(=O)[C@H](C)O4)[C@H](C)O3)[C@H](C)O2)c2c(cc3c(c2O)C(=O)c2c(O)cccc2C3=O)[C@H]1C(=O)OC", "note": "[Aclacinomycin A hydrochloride]", "growth reduction": 100},
      {"smiles": "C=CC(=O)N1CC[C@@H](Oc2nc(Nc3ccc(N4CCC(N5CCN(C)CC5)CC4)cc3)c(C(N)=O)nc2CC)C1", "note": "[Naquotinib (mesylate)]", "growth reduction": 100},
      {"smiles": "CCOc1cc(CC(=O)N[C@@H](CC(C)C)c2ccccc2N2CCCCC2)ccc1C(=O)O", "note": "[Repaglinide]", "growth reduction": 100},
      {"smiles": "Cc1c(CN(C)C(=O)/C=C/c2cnc3c(c2)CCC(=O)N3)oc2ccccc12", "growth reduction": 100},
      {"smiles": "Cc1ccc(Sc2ccccc2N2CCNCC2)c(C)c1", "note": "[Vortioxetine]", "growth reduction": 100},
      {"smiles": "C=C[C@@H]1C[C@]1(NC(=O)[C@@H]1C[C@@H]2CN1C(=O)[C@H](C(C)(C)C)NC(=O)O[C@@H]1C[C@H]1CCCCCc1nc3ccc(OC)cc3nc1O2)C(=O)NS(=O)(=O)C1CC1", "note": "[Grazoprevir hydrate]", "growth reduction": 100},
      {"smiles": "CN[C@H]1CN(c2ccc3c(=O)c(C(=O)O)cn(-c4nccs4)c3n2)C[C@@H]1OC", "note": "[Voreloxin (Hydrochloride)]", "growth reduction": 100},
      {"smiles": "O=C(CCCCCCNC(=O)c1cnc(N(c2ccccc2)c2ccccc2)nc1)NO", "note": "[Ricolinostat]", "growth reduction": 100},
      {"smiles": "Clc1ccc(COC(Cn2ccnc2)c2ccc(Cl)cc2Cl)c(Cl)c1", "note": "(stereo not drawn) [Miconazole (nitrate)]", "growth reduction": 100},
      {"smiles": "COCCN1CCC(N(Cc2ccc(-c3ccc(C(F)(F)F)cc3)cc2)C(=O)Cn2c(SCc3cccc(F)c3F)cc(=O)c3ccccc32)CC1", "note": "[Rilapladib]", "growth reduction": 100},
      {"smiles": "Cc1ccc(-n2[nH]c(C)c(N=Nc3cccc(-c4cccc(C(=O)O)c4)c3O)c2=O)cc1C", "note": "[Eltrombopag]", "growth reduction": 100},
      {"smiles": "O=C1NCCN1CCN1CCC(c2cn(-c3ccc(F)cc3)c3ccc(Cl)cc23)CC1", "note": "[Sertindole]", "growth reduction": 97},
      {"smiles": "CC(C)(C)[C@@H]1NC(=O)O[C@@H]2CCC[C@H]2OC/C=C/C(F)(F)c2nc3ccccc3nc2O[C@@H]2C[C@@H](C(=O)N[C@]3(C(=O)NS(=O)(=O)C4(C)CC4)C[C@H]3C(F)F)N(C2)C1=O", "note": "[Glecaprevir]", "growth reduction": 100},
      {"smiles": "CCc1oc2ccccc2c1C(=O)c1cc(Br)c(O)c(Br)c1", "note": "[Benzbromarone]", "growth reduction": 100},
      {"smiles": "COC(=O)N[C@H](C(=O)N1CCC[C@H]1c1nc(-c2ccc3c(c2)O[C@@H](c2ccccc2)n2c-3cc3cc(-c4c[nH]c([C@@H]5CCCN5C(=O)[C@@H](NC(=O)OC)C(C)C)n4)ccc32)c[nH]1)C(C)C", "note": "[Elbasvir]", "growth reduction": 100},
      {"smiles": "COC(=O)C1=C(C)NC(C)=C(C(=O)OC(C)C)C1c1cccc2nonc12", "note": "(stereo not drawn) [Isradipine]", "growth reduction": 100},
      {"smiles": "CSc1ccc(OCc2ncc([N+](=O)[O-])n2C)cc1", "note": "[Fexinidazole]", "growth reduction": 93},
      {"smiles": "Cc1ccc(C(=O)N(CCCN)[C@@H](c2nc3cc(Cl)ccc3c(=O)n2Cc2ccccc2)C(C)C)cc1", "note": "[Ispinesib]", "growth reduction": 100},
      {"smiles": "C=CC(=O)Nc1cc(Nc2nccc(-c3cn(C)c4ccccc34)n2)c(OC)cc1N(C)CCN(C)C", "note": "[Osimertinib mesylate]", "growth reduction": 100},
      {"smiles": "CC(C)(C)Cn1c(N)nc2ccc(-c3[nH]c(C(C)(C)C)nc3-c3ccc(F)cc3)nc21", "note": "[Ralimetinib dimesylate]", "growth reduction": 97},
      {"smiles": "COc1ccc(Cl)c(Nc2nc3ccccc3nc2NS(=O)(=O)c2cccc(NC(=O)C(C)(C)N)c2)c1", "note": "[Pilaralisib]", "growth reduction": 100},
      {"smiles": "COc1ccc(C(=O)NC2(C(=O)O)Cc3ccccc3C2)cc1OCCc1cccc(C)c1", "growth reduction": 96},
      {"smiles": "Cc1cc([C@H](C)Nc2nccc(N3C(=O)OC[C@@H]3[C@@H](C)F)n2)ncc1-c1ccnc(C(F)(F)F)c1", "growth reduction": 97}
    ]}
  ]
}
